The values that follow come from PubChem BioAssay (NCATS).

The structures appear in SMILES notation. Records with an inconclusive call do not appear. Activity calls are given as the source filed them. Unless noted, calls come from the whole dose curve; as a rule, active = well fitted curve in the direction sought with a large enough effect; inconclusive = small, poorly fitted or top-dose-only effect, or another doubt; inactive = no such curve, though single readings can be large; an effect the other way counts as inactive or inconclusive. Where a SMILES comes first, the peptide text is derived from it. [ ]: non-standard residue; d: D form. Ala(indol-2-yl) = N[C@@H](Cc1cc2ccccc2[nH]1)C(=O)O; Aib = CC(C)(N)C(=O)O
% is set by controls: 0 for no effect and ±100 for the full control effect; potency is the fitted concentration of half-maximal effect.

One assay deals with Cytochrome P450 2D6 (Homo sapiens) (UniProt P10635). In words: Cytochrome P450 family 2 subfamily D member 6 (CYP2D6) small molecule antagonists: luciferase biochemical (cell-free) qHTS assay (AID 1645840; active = well fitted curve in the direction sought with a large enough effect in the repeat runs; an effect the other way counts as inactive or inconclusive; note: nearly all actives have a fitted effect of over 55% in size). Conditions: P450-Glo CYP2D6 enzyme, luciferin luminescence, 1 h; series mostly up to 57.4 µM. The method in brief: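 P450-Glo CYP2D6 system: proluciferin substrate converted by enzyme to luciferin, read by luminescence proportional to activity. Enzyme-substrate mix with compound 10 min at room temperature, then NADPH regeneration 1 h before detection reagent.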
Cytochrome P450 2D6 (Homo sapiens), sequence (P10635 whole entry, looked up): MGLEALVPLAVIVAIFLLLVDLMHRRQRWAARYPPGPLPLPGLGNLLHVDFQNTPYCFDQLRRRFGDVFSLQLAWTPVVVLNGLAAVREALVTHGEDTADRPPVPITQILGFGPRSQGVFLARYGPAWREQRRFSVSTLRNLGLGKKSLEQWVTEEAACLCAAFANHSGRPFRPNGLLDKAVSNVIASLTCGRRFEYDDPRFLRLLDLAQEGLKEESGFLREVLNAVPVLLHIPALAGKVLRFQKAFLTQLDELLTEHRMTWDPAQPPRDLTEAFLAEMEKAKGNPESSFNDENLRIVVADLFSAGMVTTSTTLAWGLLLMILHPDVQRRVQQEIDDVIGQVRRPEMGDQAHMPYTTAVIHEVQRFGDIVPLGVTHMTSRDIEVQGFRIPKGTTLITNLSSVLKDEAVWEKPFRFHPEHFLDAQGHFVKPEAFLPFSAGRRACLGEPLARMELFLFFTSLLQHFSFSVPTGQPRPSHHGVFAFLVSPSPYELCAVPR
A general note: In qHTS, concentration-response curves come from the screen itself.
On to `Cc1c(Cl)c(OCC(=O)N2CCN(C)CC2)nc2sc(C(=O)NC3CC3)c(N)c12`, for which the Potency entry is “inactive”.

Turning to `CN(C)c1cc2c(cc1Sc1nc3c(N)nccc3n1CCNCC(C)(C)C)OCO2`, the Potency was 952 nM (active).

Regarding `N#Cc1cn([C@@H]2O[C@H](CO)[C@H](O)[C@@H]2O)c2ncnc(N)c12`, the Potency result is “inactive”.

System in a further assay: not listed separately
In words: Primary qHTS for inhibitors of nuclear receptor binding SET domain protein 2 (NSD2) in an isogenic RCH-ACV NSD2 p.E1099K mutant (9B) (AID 1645876). Note: nearly all actives have a fitted effect of over 70% in size. Conditions: RCH-ACV (leukaemia line) NSD2 E1099K (9B) viability, CellTiter-Glo, 72 h; series mostly up to 44.9 µM.
For the compound `O=C(OC[C@H]1O[C@@H](Oc2ccc(O)cc2CO)[C@H](O)[C@@H](O)[C@@H]1O)c1ccccc1`, the Potency entry was “inactive”.

As to `CC(=O)O[C@@H]1[C@@H](O)[C@H]2O[C@@H]3C=C(C)[C@@H](O)C[C@]3(CO)[C@]1(C)[C@]21CO1`, the Potency was 450 nM (active).

For `COc1cc2c(c(OC)c1OC)-c1ccc(SC)c(=O)cc1[C@@H](NC(C)=O)CC2`, the Potency is 4.6 nM (active).

Consider `CC(C)(NC(=O)[C@@H](N)Cc1ccc(O)cc1)C(=O)N[C@@H](Cc1cc2ccccc2[nH]1)C(=O)N[C@@H](Cc1ccccc1)C(=O)O` (H-Y[Aib][Ala(indol-2-yl)]F-OH), for which the activity change, negative = viability loss was -7% [at 9.23 µM] (inactive).

With `C=C1[C@@H](C)[C@H]2[C@H](Cc3ccccc3)NC(=O)[C@]23[C@H](OC(C)=O)/C=C/[C@](C)(O)C(=O)[C@@H](C)C/C=C/[C@H]3[C@@H]1O`, the Potency is 728 nM (active).

Turning to `C[C@@H]1C[C@@H](O)[C@]2(O)O[C@@H]3C[C@@]4(C=O)C(CC[C@@H]5C4CC[C@]4(C)[C@@](O)(C6=CC(=O)OC6)CC[C@]54O)C[C@H]3OC2O1` (stereo partly drawn), the Potency is 709 nM (active).

`CC(=O)OC[C@]12C[C@H](OC(=O)CC(C)C)C(C)=C[C@H]1O[C@@H]1[C@H](O)[C@@H](OC(C)=O)[C@@]2(C)[C@@]12CO2`: the Potency is 22.4 nM (active).

Consider `CC[C@H](C)[C@H](NC(=O)[C@H]1CCCCN1C)C(=O)N(COC(=O)CC(C)C)[C@H](C[C@@H](OC(C)=O)c1nc(C(=O)N[C@@H](Cc2ccc(O)cc2)C[C@H](C)C(=O)O)cs1)C(C)C`, for which the Potency is 1.1 nM (active).

Consider `CN[C@@H]1C[C@H]2O[C@@](C)([C@@H]1OC)n1c3ccccc3c3c4c(c5c6ccccc6n2c5c31)C(=O)NC4`, for which the Potency is 37.2 nM (active).

Turning to `CC1=C[C@H]2O[C@@H]3C[C@H]4OC(=O)/C=C/C=C/C(=O)OCC/C(C)=C/C(=O)OC[C@@]2(CC1)[C@]4(C)[C@]31CO1`, the Potency is 5.6 nM (active).

Take `CC(=O)OC[C@]12C[C@H](OC(=O)CC(C)C)C(C)=C[C@H]1O[C@@H]1[C@H](O)[C@@H](O)[C@@]2(C)[C@]12CO2`: the Potency was 25.2 nM (active).

`CC(=O)OC[C@]12C[C@H](OC(=O)CC(C)C)C(C)=C[C@H]1O[C@@H]1[C@H](O)C[C@@]2(C)[C@]12CO2`: the Potency is 632 nM (active).

With `COC1CC(O[C@H]2CC[C@]3(C)C4CC[C@]5(C)[C@@H](C6=CC(=O)OC6)[C@@H](OC(C)=O)C[C@]5(O)C4CC[C@@H]3C2)OC(C)C1O[C@@H]1O[C@H](CO)[C@@H](O)[C@H](O)[C@H]1O` (stereo partly drawn), the Potency was 383 nM (active).

For the compound `Cc1c(Cl)c(OCC(=O)N2CCN(C)CC2)nc2sc(C(=O)NC3CC3)c(N)c12`, the Potency entry is “inactive”.

Take `CO[C@H]1[C@H](O)[C@H](O[C@H]2CC[C@]3(C=O)C4CC[C@]5(C)[C@H](C6=CC(=O)OC6)CC[C@]5(O)C4CC[C@@H]3C2)O[C@@H](C)[C@@H]1O` (stereo partly drawn): the Potency was 15.9 nM (active).

As for `C[C@H]1O[C@@H](O[C@H]2CC[C@]3(C=O)C4CC[C@]5(C)[C@@H](C6=CC(=O)OC6)CC[C@]5(O)[C@@H]4CC[C@]3(O)C2)C[C@@H](O)[C@@H]1O` (stereo partly drawn), the Potency is 31.7 nM (active).

As to `COC1CC(O[C@H]2CC[C@]3(C=O)C4CC[C@]5(C)[C@@H](C6=CC(=O)OC6)CC[C@]5(O)[C@@H]4CC[C@@H]3C2)OC(C)C1O[C@@H]1O[C@H](CO)[C@@H](O[C@@H]2O[C@H](CO)[C@@H](O)[C@H](O)[C@H]2O)[C@H](O)[C@H]1O` (stereo partly drawn), the Potency was 77.4 nM (active).

On to `C[C@]12CC[C@H](O)C[C@H]1CC[C@@H]1[C@@H]2[C@H](O)C[C@]2(C)[C@@H](c3ccc(=O)oc3)CC[C@]12O`, for which the Potency is 16.3 nM (active).

As for `C[C@H]1O[C@@H](O[C@H]2CC[C@]3(CO)C4CC[C@]5(C)[C@@H](C6=CC(=O)OC6)CC[C@]5(O)[C@@H]4CC[C@H]3C2)[C@H](O)[C@H](O)[C@@H]1O[C@@H]1O[C@H](CO)[C@@H](O)[C@H](O)[C@H]1O` (stereo partly drawn), the Potency is 608 nM (active).

Regarding `CC1=C[C@H]2O[C@@H]3[C@H](O)[C@@H](O)[C@](C)([C@@]2(CO)C[C@@H]1O)[C@]31CO1`, the Potency was 728 nM (active).
